Assay outcomes (PubChem)
GPT2 inhibitor: GPT2 alanine aminotransferase inhibition. Recombinant GPT2, coupled pyruvate oxidase/HRP Amplex Red fluorescence. Potency, µM (top dose mostly 57.7 µM), without a hit: at the top dose activity change, negative = inhibition, usual class: inhibitors. actives 0.25% (n = 100,000); note: potency is the fitted concentration of half-maximal effect; % is set by controls: 0 for no effect and ±100 for the full control effect; nearly all actives have a fitted effect of over 60% in size
Target sequence (Q8TD30 whole entry, looked up): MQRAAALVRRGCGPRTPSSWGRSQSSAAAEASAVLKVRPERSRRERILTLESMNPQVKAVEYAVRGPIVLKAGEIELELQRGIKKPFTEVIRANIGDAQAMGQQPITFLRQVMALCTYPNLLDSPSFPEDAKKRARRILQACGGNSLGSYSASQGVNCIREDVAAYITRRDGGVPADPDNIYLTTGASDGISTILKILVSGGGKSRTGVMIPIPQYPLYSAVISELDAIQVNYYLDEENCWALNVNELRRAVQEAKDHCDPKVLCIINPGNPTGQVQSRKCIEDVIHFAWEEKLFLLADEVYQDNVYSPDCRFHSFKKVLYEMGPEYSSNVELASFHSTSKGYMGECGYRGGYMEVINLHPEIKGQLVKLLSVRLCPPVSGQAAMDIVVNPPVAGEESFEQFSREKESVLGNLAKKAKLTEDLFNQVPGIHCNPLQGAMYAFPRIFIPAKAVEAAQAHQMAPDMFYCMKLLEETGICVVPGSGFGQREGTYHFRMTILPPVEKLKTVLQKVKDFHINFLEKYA
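Fluorescence of coupled pyruvate oxidase/HRP/Amplex Red system (50uM Amplex, 30 min, dark) reports pyruvate formed by GPT2. Enzyme reaction: 10ng/uL GPT2, 2mM L-alanine, 250uM a-KG, 30 min room temperature, pH 7.5; 50uM AOA control.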
HEK293 viab: counter-screen for SNCA expression inhibitors: cell viability; HEK-293-SNCA-luc viability, GF-AFC fluorescence, 24 h; Potency, µM (highest dose often 57.1 µM), without a hit: at the top dose activity change, negative = cytotoxicity, usual class: cytotoxic; actives 0.12% (n = 150,000); AID 1671193;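 note: potency is the fitted concentration of half-maximal effect; 0% = DMSO-treated cells and -100% = medium-only wells without cells; nearly all actives have a fitted effect of over 30% in size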
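HEK-293-SNCA-luc cells (1500/well) plated 24 h, then exposed 24 h to a dilution series; GF-AFC added 30 min at 37C, fluorescence 405/540 nm; normalised to medium-only and DMSO wells, Hill fit.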
SNCA expr inhib: SNCA gene expression inhibition; HEK-293 SNCA-luciferase knock-in, luminescence, 24 h; Potency, µM (series often up to 57.2 µM), for inactives: at the highest dose activity change, negative = inhibition, hits mostly inhibitors; actives 0.17% (n = 140,000); AID 1671194;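 note: potency is the fitted concentration of half-maximal effect; plate controls were DMSO cells for no effect and cell-free wells for full effect; nearly all actives have a fitted effect of over 45% in size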
IP6K1 inh: inhibitors of human IP6K1; IP6K1 kinase, ADP-Glo luminescence, 2 h; hits give low values; activity change, % (series mostly up to about 58 µM); actives 0.81% (n = 140,000); AID 1645851; in the data active = activity change below about -25%; note: % is set by controls: 0 for no effect and ±100 for the full control effect
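ADP-Glo luminescence measures ADP made by human IP6K1 during a 2 h RT reaction with ATP/IP6 (mix at 1.3 mM/130 uM); top library doses 57.5 and 19.1 uM final.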
IP6K1 inh cnf: confirmation of human IP6K1 inhibitors; shares compounds with IP6K1 inh; recombinant IP6K1 kinase, ADP-Glo luminescence, 2 h; Potency, µM (top dose mostly 49 µM), for the others: top-dose activity change, negative = inhibition, usual class: inhibitors; actives 13% (n = 1,200); note: potency is the fitted concentration of half-maximal effect; % is set by controls: 0 for no effect and ±100 for the full control effect; nearly all actives have a fitted effect of over 65% in size
GPT2 conf: confirmation of human GPT2 inhibitors; shares compounds with GPT2 inhibitor; GPT2 enzyme, coupled Amplex Red pyruvate fluorescence; Potency, µM, most hits filed as inhibitors; actives 90% (n = 95)
* marks the source's active call; other numbers are inactive results; i = inactive; ? = inconclusive; · = no result shown; ! = not active in a repeat; [ ] = dose if it differs, or a comment. In the library only some 1% were active in any assay of this set; here they are far more common. Unless noted, calls come from the whole dose curve; as a rule, active = well fitted curve in the direction sought with a large enough effect; inconclusive = small, poorly fitted or top-dose-only effect, or another doubt; inactive = no such curve, though single readings can be large; an effect the other way counts as inactive or inconclusive.

SMILES	GPT2 inhibitor	HEK293 viab	SNCA expr inhib	IP6K1 inh	IP6K1 inh cnf	others
CC12Cc3cn[nH]c3C=C1CCC1C2CCC2(C)C1CCC2(C)O (centres undefined)	i	-3.1%	·	-46.9*	7.31µM*
CC[C@H]1CN2CC[C@H]1C[C@@H]2CNC(=O)Nc1ccc(C(C)(C)C)cc1	0.2%[88.5 µM]	0.9%[87.6 µM]	-21.8%[87.6 µM]	3.9	·
CC[C@H]1CN2CC[C@H]1C[C@@H]2CNC(=S)Nc1ccc(N(C)C)cc1	8.91µM*	-9.7%[87.6 µM]	32.0%[87.6 µM]	-33.4*	-11.0%
c1ccc2c(c1)Nc1ccccc1S2	11.2µM*!	33.7%[23.9 µM]	4.2%[25.6 µM]	-16.1	·	GPT2 conf=2.8*
Cc1nc(-c2cccs2)cc([C@H]2CN3CC[C@H]2C[C@@H]3COC(=O)Nc2cccc(C(F)(F)F)c2)n1	2.9%	?	?	5.7	·
CCCCCC(=O)N1C[C@H](C(=O)OCC)[C@H]2c3ccccc3N(CCO)C(=O)[C@]21C	1.4%[27.3 µM]	5.2%[23.9 µM]	-21.1%[25.6 µM]	6.5	·
CCOC(=O)CC(SP(=S)(OC)OC)C(=O)OCC (centres undefined)	?	-5.4%[23.9 µM]	2.3%[25.6 µM]	-69.9*!	17.8µM*
CCCCCOc1cc2c(cc1-c1cc(/C=C/C(=O)O)ccc1O)C(C)(C)CCC2(C)C	1.2%	?	·	-27.1*	?
